Source: PubChem BioAssay
Rows were chosen to be rich in hits. Some 6.6% of all compounds tested hit in one or more screens of this group.
NR3A LBD binder = modulators (binders) of human NR3A ligand-binding domain; 340,000 compounds, 2.5% hits; Tm shift relative to glycine control, % at 25 µM; NR3A LBD differential scanning fluorimetry, Tm shift; 0% = protein alone, 100% = glycine-bound protein;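 active means melting temperature shift of at least 10% of the positive control shift, at one fixed dose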
Gli-Sufu block = antagonists of Gli-Sufu signaling; Sufu-KO-LIGHT fibroblasts, Gli luciferase reporter luminescence; inhibition, % at 5 µM; 340,000 compounds, 0.74% hits;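 active means inhibition above about 55%, limit read from the data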;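 further: 0% = DMSO-treated cells and 100% = wells with medium but no cells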
MPTP inh = permeability transition pore inhibition; isolated mouse mitochondria, Ca2+ swelling absorbance, 30 min; inhibition, % at 10 µM; AID 602449; 360,000 compounds, 1.4% hits;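 active means inhibition of 50% or more, scaled per plate between neutral and stimulator controls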;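 further: 0% = DMSO wells given calcium and 100% = 1 mM EGTA wells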
Beta apoptosis = blocks beta cell apoptosis | INS-1E cytokine-induced death, ATP luminescence, 48 h; percent of positive-control rescue, neutral wells zero | protection from apoptosis, % (test concentration not listed) | 300,000 compounds, 0.8% hits;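 active means Every replicate reaches about 75%, or at least half do and their mean reaches it too, limit read from the data; inconclusive means At least half of replicates reach the limit but their mean does not; inactive means Under half of replicates reach the limit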;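 further: 0% = cytokine-treated negative control wells and 100% = positive control rescue; higher means more ATP so stronger rescue from cytokine killing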
CSC inhib = blocks cancer stem cells | cancer stem cell-like cells viability, luminescence | inhibition, % at 7.5 µM | 300,000 compounds, 1.1% hits | AID 2717; in the data active means inhibition above about 75%; inconclusive means no clear call, values can overlap the other calls; tested in HMLE shEcad cells
Mdm2-MdmX inh = human Mdm2/MdmX binding inhibition | 330,000 compounds, 3% hits | inhibition, % at 8 µM | O15151+Q00987 | AID 485346 | SaOS-2 split-luciferase Mdm2/MdmX complementation, luminescence;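 active means inhibition of at least 50% at 8 µM in the primary screen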
Target sequence (O15151 whole entry, looked up): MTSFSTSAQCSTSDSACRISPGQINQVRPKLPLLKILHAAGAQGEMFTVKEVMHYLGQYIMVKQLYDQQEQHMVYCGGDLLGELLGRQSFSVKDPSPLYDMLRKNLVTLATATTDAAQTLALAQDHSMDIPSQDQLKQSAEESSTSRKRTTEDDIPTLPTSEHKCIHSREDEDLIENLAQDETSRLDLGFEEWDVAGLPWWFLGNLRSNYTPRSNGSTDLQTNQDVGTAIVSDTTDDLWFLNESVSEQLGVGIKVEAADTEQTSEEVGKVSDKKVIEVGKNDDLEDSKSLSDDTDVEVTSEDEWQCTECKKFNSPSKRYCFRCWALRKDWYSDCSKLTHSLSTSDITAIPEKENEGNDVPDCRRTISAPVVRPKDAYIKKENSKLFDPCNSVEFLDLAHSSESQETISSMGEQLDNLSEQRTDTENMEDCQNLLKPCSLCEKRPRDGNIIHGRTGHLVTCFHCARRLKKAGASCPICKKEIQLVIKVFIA
Target sequence (Q00987 whole entry, looked up): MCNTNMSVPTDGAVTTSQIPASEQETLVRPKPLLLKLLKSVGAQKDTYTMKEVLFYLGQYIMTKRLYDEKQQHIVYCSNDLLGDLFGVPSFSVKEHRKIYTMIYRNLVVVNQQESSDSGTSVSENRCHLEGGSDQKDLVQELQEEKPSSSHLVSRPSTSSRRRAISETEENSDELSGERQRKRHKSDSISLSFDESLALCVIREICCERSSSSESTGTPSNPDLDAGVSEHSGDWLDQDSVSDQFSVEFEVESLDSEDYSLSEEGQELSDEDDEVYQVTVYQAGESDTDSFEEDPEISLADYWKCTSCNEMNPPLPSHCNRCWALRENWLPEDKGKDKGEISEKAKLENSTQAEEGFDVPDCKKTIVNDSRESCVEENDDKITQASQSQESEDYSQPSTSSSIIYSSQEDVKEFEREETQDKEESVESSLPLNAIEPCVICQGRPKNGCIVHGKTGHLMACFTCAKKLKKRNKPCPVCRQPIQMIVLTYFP
Mdm2-MdmX conf = human Mdm2/MdmX binding inhibition, confirmed; luminescent assay; shares compounds with Mdm2-MdmX inh; inhibition, % at 8 µM; 10,000 compounds, 55% hits; in the data active means inhibition above about 40%
Full FLuc ctr = full-length luciferase inhibition in Mdm2/MdmX counter-screen; shares compounds with Mdm2-MdmX inh; SaOS-2 full-length luciferase counterscreen, luminescence; inhibition, % at 8 µM; 6,200 compounds, 77% hits; AID 504607;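 active means mean inhibition at 8 µM reaching about 37%, which flags the compound as non-specific, limit read from the data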;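 further: p53-null SaOS-2 cells with luciferase driven by a doxycycline-inducible promoter; compound on cells about two nights before reading with doxycycline added after day one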
* hit, by the source's call; ? = inconclusive; · = no result given.

SMILES	NR3A LBD binder	Gli-Sufu block	MPTP inh	Beta apoptosis	CSC inhib	Mdm2-MdmX inh	Mdm2-MdmX conf	Full FLuc ctr
CC1(C)Cc2c(c(N3CCOCC3)nc3sc4c(NN)ncnc4c23)CS1	-9	2	-1	81*	87*	61*	12	·
O=C(Nc1cccc(-c2ccc(N3CCCCC3)nn2)c1)C(F)(F)F	-2	19	0	24	32	60*	45*	74*
COc1ccc(C(=O)/C=C2/Sc3cc4c(cc3N2C)OCO4)cc1	-2	18	0	5	16	14	·	·
COc1ccc(NC(=O)CN(C)C(=O)CCCN2C(=O)c3cccc4cccc(c34)C2=O)cc1	1	-23	-2	-2	12	12	·	·
COc1ccc2cc3cc(C(=O)Nc4ccccc4N4CCN(C)CC4)oc3nc2c1	1	7	26	23	14	101*	4	·
CCOC(=O)C1=C(N)n2c(s/c(=C\c3cccs3)c2=O)=C(C(=O)OCC)C1c1cccs1 (centres undefined)	-2	7	1	12	56	62*	50*	79*
Cc1cccc(/C(N)=N/OC(=O)c2ccoc2C)c1	-1	-128	-1	38	2	94*	47*	167*
COc1cccc(C(=O)N/N=C(/c2ccccc2)c2ccccn2)c1	-1	81*	-4	101*	20	84*	79*	39*
COc1cccc(CN(C)C(=O)CN2C(=O)NC(c3ccccc3)(c3ccccc3)C2=O)c1	2	-9	-2	·	·	9	·	·
CCOC(=O)C1(N(CC)CC)Sc2cc(C)ccc2NC1=O (centres undefined)	-3	-9	4	8	37	68*	69*	52*
O=C(Nc1ccc(-c2nc3ncccc3o2)cc1)c1ccc([N+](=O)[O-])o1	1	-27	1	36	47	55*	49*	54*
CCCC(=O)N=C1SC2CS(=O)(=O)CC2N1c1ccc(-c2nc3ccc(C)cc3s2)cc1 (centres undefined)	-3	-74	2	-4	10	73*	-110	·
O=C(Nc1ccc2nc3n(c(=O)c2c1)CCCCC3)C(=O)N1CCN(c2ccccc2)CC1	3	4	0	3	35	0	·	·
Cc1ccc(-c2noc(CN(C)C(=O)c3ccc(Br)o3)n2)cc1	1	-9	-1	·	-11	18	·	·
O=C(N[C@H]1CC[C@H](CCNS(=O)(=O)c2ccc(Cl)cc2)O[C@@H]1CO)c1cccc(F)c1	·	·	-2	·	·	·	·	·
O=C(O)CCCCCN1C(=O)/C(=C\c2ccncc2)SC1=S	-1	-8	0	-10	29	14	·	·
Cc1ccc(S(=O)(=O)Nc2ccc(N3CCCCC3)cc2)cc1	0	7	-1	20	8	6	·	·
COc1ccc(N=C2S/C(=C\c3ccc(Cl)c([N+](=O)[O-])c3)C(=O)N2CCN(C)C)cc1	2	-1	-2	0	105*	100*	67*	14
Cc1c(C(=O)Nc2ccc(S(=O)(=O)N(C)C3CCN(C)CC3)cc2)oc2c(Cl)cccc12	0	21	45	·	11	88*	75*	64*
Cc1ccc(-c2nc3c(Cl)cc(C(F)(F)F)cn3c2Cc2ccsc2)cc1	·	·	0	·	·	·	·	·
Cc1c(-c2ccccn2)c(=O)[nH]n1-c1ccc(F)cc1	0	-64	-3	0	-4	-23	·	·
COc1cc(/C=C(/C#N)C(=O)NCCc2c[nH]c3ccccc23)ccc1OCc1ccccc1F	3	3	0	37	47	63*	7	·
N/C(=N\c1nc(CSc2ccccn2)cc(=O)[nH]1)Nc1ccc(Cl)cc1Cl	1	2	7	5	·	64*	2	·
CC(C)(CO)[C@@H](O)C(=O)NCCC(=O)O	0	-2	-1	-6	-14	8	·	·
CCOc1ccc(-n2c(-c3ccc(OC)cc3)c[n+]3c2CCCCC3)cc1	-4	87*	10	97*	34	56*	47*	46*
SMILES	NR3A LBD binder	Gli-Sufu block	MPTP inh	Beta apoptosis	CSC inhib	Mdm2-MdmX inh	Mdm2-MdmX conf	Full FLuc ctr
Cc1cc(SCc2ccc(Cl)cc2Cl)nc(=O)[nH]1	-4	-15	0	-2	62	53*	30	·
CC1=NNC(=O)C1Cc1ccccc1C (centres undefined)	0	·	-2	·	·	-29	·	·
NCCc1nnc(SCC(=O)c2ccc(Cl)cc2)o1	-2	5	1	-6	-9	-51	·	·
C=CCC[C@@H](Cc1ccc(F)cc1)C(=O)OC[C@@H](Cc1c[nH]c2ccccc12)NC(=O)[C@H](CC=C)CC(=O)N(CCO)Cc1ccccc1	-3	17	-1	-5	·	94*	26	·
COC1=CC(=O)c2ccccc2C1=O	-2	7	-2	·	·	51*	11	·
COCCNC(=O)COc1cc(=O)n(C)c2ccccc12	0	1	1	0	-4	22	·	·
CCN(CC)S(=O)(=O)c1ccc(C)c(NC(=S)NC2CCCCC2)c1	-1	-5	14	-1	2	12	·	·
CCN(CC)C(=O)[C@H]1C[C@H](CC(=O)NCC23CC4CC(CC(C4)C2)C3)C(=O)N2CCc3c([nH]c4cc(-c5ccco5)ccc34)[C@]12C	-1	-3	-3	·	·	84*	56*	71*
NC(=O)CSc1nnc(-c2ccccc2)c(-c2ccccc2)n1	1	8	0	-3	15	-13	·	·
Cc1cc(OCC(=O)Nc2ccccn2)c2c(C)c(C)c(=O)oc2c1	2	4	-3	0	-7	52*	-5	·
Cc1ccc(S(=O)(=O)N(C)C[C@H]2Oc3c(NC(=O)Nc4cccc5ccccc45)cccc3C(=O)N([C@@H](C)CO)C[C@@H]2C)cc1	1	11	1	·	·	60*	37	47*
Cc1cc2nc(NCCCO)n(CC(=O)c3cc(C(C)(C)C)c(O)c(C(C)(C)C)c3)c2cc1C	-6	-6	38	98*	75*	98*	64*	41*
Clc1nc2c(-c3ccccc3)nnn2c2ccccc12	-2	4	4	-5	71	100*	55*	51*
